Compounds with a hit are over-represented: about 10% of the library has one in this group of screens.
NIH3T3 tox – kills NIH 3T3 cells. NIH 3T3 viability, CellTiter-Glo ATP luminescence, 48-72 h. Potency, µM (series often up to 96.7 µM), for the others: at the top dose activity change, negative = cytotoxicity, most hits filed as inhibitors. hit rate 4.3% among 94,000. AID 1345082; also: nearly all actives have a fitted effect of over 55% in size
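NIH 3T3 cells at 400 cells/well received 23 nL of compound by pintool and were incubated 48 or 72 h at 37 °C. Viability was read as ATP-coupled CellTiter-Glo luminescence.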
HEK cytotox – cytotoxic compounds in HEK 293 cells | hit rate 6.6% among 94,000 | AID 1345083 | HEK 293 viability, ATP luminescence (CellTiter-Glo), 48-72 h | Potency, µM (doses to about 115 µM), inactives show top-dose activity change, negative = cytotoxicity, actives largely listed as inhibitors; also: nearly all actives have a fitted effect of over 60% in size
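HEK 293 seeded at 250 cells/well receive compound via pintool. After 48 or 72 hr at 37 degree Celsius, 5% CO2 and 95% humidity, CellTiter-Glo is dispensed and luminescence read following 10 min at room temperature.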
hNpr1 antagonist – antagonists of human natriuretic peptide receptor Npr1; P16066; HEK293 hNpr1 GloSensor cGMP, ANP-stimulated luminescence; Potency, µM (doses to about 46.3 µM), without a hit: top-dose activity change, negative = inhibition, actives largely listed as inhibitors; hit rate 1.6% among 76,000; calls by dose curve; also: nearly all actives have a fitted effect of over 60% in size
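HEK293 cells stably expressing human Npr1 and cGMP GloSensor pGS-40F, loaded 2 h with 2% GloSensor reagent, given compound 30 min at room temperature. Luminescence read before and 20 min after 0.1 nM hNppA.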
GPT2 inh – blocks human glutamate pyruvate transaminase 2; Q8TD30; Recombinant GPT2, coupled pyruvate oxidase/HRP Amplex Red fluorescence; Potency, µM (top dose mostly 57.7 µM), for inactives: at the top dose activity change, negative = inhibition, actives largely listed as inhibitors; hit rate 0.25% among 100,000; also: nearly all actives have a fitted effect of over 60% in size
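Inhibition is scored from Amplex Red fluorescence generated when pyruvate oxidase and HRP act on pyruvate released by GPT2. Reactions contain 10ng/uL enzyme, 250uM a-KG and 2mM L-alanine and run 30 min at room temperature.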
Luciferase inh – blocks purified firefly luciferase enzyme activity. Potency, µM (titrated, usually from 115 µM), most hits filed as inhibitors. hit rate 2.5% among 76,000. purified P. pyralis luciferase, luminescence, biochemical. P08659; also: nearly all actives have a fitted effect of over 65% in size
Target sequence (P08659 whole entry, looked up): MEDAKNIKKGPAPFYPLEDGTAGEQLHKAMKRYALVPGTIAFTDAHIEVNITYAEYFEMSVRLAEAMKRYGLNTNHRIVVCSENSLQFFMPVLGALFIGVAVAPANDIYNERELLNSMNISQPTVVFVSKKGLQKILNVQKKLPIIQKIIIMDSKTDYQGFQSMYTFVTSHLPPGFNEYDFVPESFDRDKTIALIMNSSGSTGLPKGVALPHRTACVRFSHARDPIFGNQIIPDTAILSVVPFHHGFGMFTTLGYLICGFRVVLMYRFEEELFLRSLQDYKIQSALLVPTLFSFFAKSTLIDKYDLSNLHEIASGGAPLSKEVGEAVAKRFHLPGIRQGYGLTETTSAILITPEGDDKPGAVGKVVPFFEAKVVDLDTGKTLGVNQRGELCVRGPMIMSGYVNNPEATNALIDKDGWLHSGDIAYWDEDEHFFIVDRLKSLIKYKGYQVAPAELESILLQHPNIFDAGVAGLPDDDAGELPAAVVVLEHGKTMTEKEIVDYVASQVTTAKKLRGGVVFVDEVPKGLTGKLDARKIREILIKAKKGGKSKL
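Purified P. pyralis luciferase (10nM final) in 50mM Tris acetate pH 7.5, 10mM Mg acetate, 0.01% Tween-20, 0.05% BSA with 10uM D-luciferin and 10uM ATP. Compounds titrated qHTS. Luminescence imaged on CCD.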
An asterisk follows results filed as active; i = inactive; u = inconclusive; x = no result given; ! = not active in a repeat; [ ] = dose if it differs, or a comment. Unless noted, calls follow the shape of the dose curve; as a rule, active = well fitted curve in the direction sought with a large enough effect; inconclusive = small, poorly fitted or top-dose-only effect, or another doubt; inactive = no such curve, though single readings can be large; an effect the other way counts as inactive or inconclusive. % is scaled to controls: 0 for no effect and ±100 for the full control effect; potency is read from the fitted curve at half-maximal effect.

SMILES	NIH3T3 tox	HEK cytotox	hNpr1 antagonist	GPT2 inh	Luciferase inh
Cc1ccc2nc(CO[C@H]3CN(c4ccc(C#N)cn4)C[C@H]3F)[nH]c2c1	-26%[174 µM]	3%[172 µM]	-2%[70.6 µM]	i	i
O=C(Nc1ccccc1)NC1CCN(Cc2cccc(-c3cccs3)c2)CC1	14µM*	20µM*!	x	i	x
Cc1nn(-c2cccc(Br)c2)c(C)c1[C@@H]1C=C[C@@H](NC(=O)CCCC(=O)O)C1	i	i	3%	-26%	i
O=C(c1[nH]nc2c1COc1ccccc1-2)N1CCC(Cc2nncn2CC2CC2)CC1	40µM*	-28%	0%	i	i
Cc1noc(C)c1[S+](=O)([O-])N1CCC(C(=O)N2CCC(c3nc4ncccc4[nH]3)CC2)C1 (stereo not given)	i	-4%	x	-2%	x
O=C(NCc1ccccn1)C1c2ccccc2C(=O)N(C2CCCCC2)C12CCCCC2 (stereo not given)	u	25µM*	-1%	-6%	i
CCOC1CCOC2(CCN(C(=O)c3ccc4c(c3)OCO4)CC2)C1 (stereo not given)	-20%	-14%	x	2%	x
CNCCN1C(=O)CC[C@H]2CN(c3ncc(Cl)cc3F)CC[C@H]21	-34%	u	-6%	-11%	i
Fc1ccc(CN2CC[C@H](c3nc4cc(Cl)ccc4o3)C2)cc1F	u	89µM*	-28%[70.6 µM]	u	i
NC(=O)c1cc(-c2cc(NCc3cccnc3)nc3[nH]ccc23)ccc1F	u	-11%	0%	-3%	u
O=C(NCc1cccnc1)c1nc(-c2ccc(Cl)nc2)c2ccccn12	u	79µM*	x	-14%	x
CC1=C[C@@H](CNC(=O)Nc2ccccc2)[C@H](C(C)C)C[C@H]1Cc1nnc(-c2ccncc2)o1	u	22µM*	u	-1%	i
C#CCNC(=O)C[C@@H]1c2nc(NC(=O)N3CCOCC3)sc2C[C@@H]2[C@](C)(CO)[C@H](O)CC[C@]21C	-16%	-6%	-7%	-1%	i
Cc1cccc(CN2CCCN(S(C)(=O)=O)C(c3ccccc3)CC(=O)NCC2)c1 (stereo not given)	u	-28%	4%	i	i
O=C(Nc1ccncn1)[C@@H]1C[C@@H](c2ccc(F)cc2)N(Cc2ccccc2)C1	79µM*	100µM*	-18%[70.6 µM]	-27%[88.5 µM]	i
CCOCC1(C)COc2ccc(C(=O)Nc3cccc(N(C)C)c3)cc2N1 (stereo not given)	u	u	0%[70.6 µM]	4%[88.5 µM]	63µM*
COc1cccc(C(=O)NC2CCN(Cc3cccc(-c4cccs4)c3)CC2)c1	u	u	x	2%	x
Cc1ccc(NC(=O)c2cc(NC(=O)C3CC3)cc3nc(C)ccc23)cc1	u	u	4%	1%	i
COCCN1C(=O)c2ccccc2C(C(=O)Nc2cccc(OC)c2)C12CCCC2 (stereo not given)	i	33%	0%	1%	i
Cc1nn(-c2ccc(C(C)C)cc2)c(C)c1[C@@H]1C=C[C@@H](NCc2cccc(C#N)c2)C1	u	25µM*	-19%[70.6 µM]	-23%[88.5 µM]	u
O=C1CCCN1CC(=O)N1CCC(C2CCN(Cc3cccc(F)c3F)CC2)C1 (stereo not given)	0%	2%	6%	-4%	i
O=C(NC1CCCC1)N1CC(Oc2ccc(-c3nc(-c4ccccc4)no3)cc2)C1	-21%	u	0.32µM*	i	u
COc1ccc(CCN2Cc3cc(NC(=O)c4cccc(F)c4)ccc3OC(C)C2=O)cc1 (stereo not given)	u	u	-14%	-9%	i
COc1cccc(CN2CCc3c(cc(C(=O)Nc4ccccc4OC)n3C)C2)c1	u	40µM*	-3%	i	16µM*
CN(C)C(=O)c1ccc2c(c1)NC(C)(COc1ccc3[nH]ccc3c1)CO2 (stereo not given)	-16%[138 µM]	u	-14%[70.6 µM]	-2%[88.5 µM]	i
SMILES	NIH3T3 tox	HEK cytotox	hNpr1 antagonist	GPT2 inh	Luciferase inh
O=C(Nc1cnc(-c2ccc(Cl)cc2)nc1)c1ccccc1Cl	2%	u	u	i	0.63µM*
COc1ccc(CCN(Cc2ccccc2F)CC2(O)CCCNC2)cc1 (stereo not given)	25µM*	25µM*	-25%	-13%	i
O=C(NCc1ccccc1)C1CCN(C(=O)c2ccc(-c3cncnc3)cc2)CC1	-27%	i	x	i	x
CN1CCC2(C1)CN(CC1CC1)c1ccc(C(=O)NCCOc3ccccc3)cc12 (stereo not given)	40µM*	56µM*	-19%[70.6 µM]	u	i
CC(C)(C)COC(=O)N1C[C@H](C(N)=O)[C@H]2c3ccccc3N(CC3CC3)C(=O)[C@]21C	-24%[46.1 µM]	u	x	-11%[27.3 µM]	x
COc1ccc(CNC(=O)C2CCCN2Cc2cccc(-c3ccc(C)c(Cl)c3)c2)cc1 (stereo not given)	32µM*	35µM*	x	x	x
CCOC(=O)C1CCN(C(=O)c2nc3sccn3c2-c2cccnc2)CC1	i	1%	x	i	x
CN(c1ccccc1)c1ccc2nnc(-c3cc(C(=O)NC4CCC(O)CC4)ccn3)n2n1 (stereo not given)	u	-10%	7%	-11%	i
CNC(=O)c1cc(C)nc2onc(C3CCCN(C(=O)Cc4ccc(F)cc4)C3)c12 (stereo not given)	u	-8%	x	x	x
COc1ccccc1-c1nc2nccc(-c3ccc4c(c3)OCCCO4)n2n1	u	18µM*	-12%	-4%	u
O=C(Cc1c[nH]c2ncc(-c3ccccc3)cc12)NCC1CCOCC1	u	79µM*	3%[70.6 µM]	-1%[88.5 µM]	i
COc1ccc(CNC(=O)C2CCN(C(=O)c3ncn4c3COC(c3ccccc3)C4)CC2)cc1 (stereo not given)	-1%	-2%	-15%	-5%	16µM*
CC(C)C[C@@H]1N[C@H](C(=O)NC2CC2)Cc2cn(Cc3nccn3C)c3cccc1c23	u	u	-7%[70.6 µM]	-3%[88.5 µM]	i
Cc1noc(C)c1-c1cc2c(c(-c3cccc(OC(C)C)c3)c1)C(=O)N(C)C2	u	u	1.8µM*	3%[88.5 µM]	i
COc1cccc(CC(=O)N2[C@@H]3CC[C@H]2CC(NC(=O)c2ccc(F)cc2)C3)c1 (stereo not given in full)	-12%	-20%	-4%	i	i
COc1ccc(CN2CC3(CCN(C(=O)c4ccc(F)c(Cl)c4)CC3)C2=O)cc1	u	u	-21%	i	i
CN(C)c1ccc(-n2c(=O)c(C(=O)N3CCCC3)nc3cccnc32)cc1	-9%	i	x	i	x
Cc1noc2c(-c3cccnc3NC3CCN(C)CC3)cc(-c3ccccc3)nc12	32µM*	63µM*	2%[70.6 µM]	i	i
CC(C)(C)NC(=O)C[C@@H]1CCNC[C@@H]1Cc1cc(CC2CCCCC2)on1	35µM*	45µM*	7%[70.6 µM]	-10%[88.5 µM]	i
